Test results from PubChem BioAssay (NCI).
The panel holds about 79,000 compounds, 15% with a hit somewhere; the sample as a whole holds those more often. Calls of active or inactive are those of the source. No stated cut-off is given here; in the data, active means growth inhibition above about 70%; inactive means the rest.

What was measured:
[1] = NCI Yeast Anticancer Drug Screen. Data for the mec2-1 strain (AID 157); settings: S. cerevisiae mec2-1 strain, hits give high values
Method in brief: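 mec2-1 yeast strain, carrying an alteration in DNA damage repair or cell cycle control, was exposed to compounds; growth inhibition was measured relative to vehicle-treated controls.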

[2] = NCI Yeast Anticancer Drug Screen. Data for the rad14 strain (AID 159);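 further: 0% = growth of vehicle-treated control cultures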; settings: S. cerevisiae rad14 strain growth inhibition, hits give high values
Method in brief: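 Vehicle-treated cultures served as the baseline for growth inhibition of a DNA repair-mutant yeast strain exposed to each compound.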

[3] = NCI Yeast Anticancer Drug Screen. Data for the sgs1 mgt1 strain (AID 161);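 further: 0% = growth of cultures given vehicle only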; settings: S. cerevisiae sgs1 mgt1 strain, hits give high values
Method in brief: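 Compounds are added to genetically altered yeast, and growth is compared with cultures given vehicle alone to give percent inhibition.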

[4] = NCI Yeast Anticancer Drug Screen. Data for the CLN2oe strain (AID 163);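 further: 0% = growth of vehicle-only control cultures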; settings: S. cerevisiae CLN2oe strain, hits give high values
Method in brief: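 Yeast cells carrying a defined cell-cycle control alteration were exposed to test compounds. Growth inhibition was scored against vehicle-treated control cultures.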

[5] = NCI Yeast Anticancer Drug Screen. Data for the cln2 rad14 strain (AID 165);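 further: 0% = growth equal to vehicle treated cultures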; settings: S. cerevisiae cln2 rad14 strain, hits give high values
Method in brief: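 Yeast carrying cln2 and rad14 alterations (cell cycle control and DNA damage repair) were exposed to compounds. Growth inhibition was measured against vehicle-treated controls.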

[6] = NCI Yeast Anticancer Drug Screen. Data for the bub3 strain (AID 167); settings: S. cerevisiae bub3 mutant strain, hits give high values
Method in brief: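 Inhibition values come from growth of compound-treated mutant yeast normalised to vehicle-treated controls.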

[7] = NCI Yeast Anticancer Drug Screen. Data for the wt2 strain (AID 169);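 further: 0% = growth of vehicle-treated yeast cultures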; settings: S. cerevisiae wt2 strain growth inhibition, hits give high values
Method in brief: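 Yeast cells were exposed to test compounds, and growth inhibition was measured relative to vehicle-treated controls.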

[8] = NCI Yeast Anticancer Drug Screen. Data for the mlh1 strain (AID 171);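 further: 0% = growth of vehicle-treated control cultures of the same strain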; settings: S. cerevisiae mlh1 strain growth inhibition, hits give high values
Method in brief: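 Yeast carrying a defined genetic alteration in DNA damage repair or cell cycle control were exposed to test compounds. Growth inhibition was measured relative to vehicle-treated controls.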

[9] = NCI Yeast Anticancer Drug Screen. Data for the sgs1 strain (AID 173);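 further: 0% = growth of vehicle-only control cultures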; settings: S. cerevisiae sgs1 mutant, hits give high values
Method in brief: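 Yeast mutant strains carrying defined defects in DNA damage repair or cell cycle control were exposed to test compounds. Growth inhibition was scored against vehicle-treated controls.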

[10] = NCI Yeast Anticancer Drug Screen. Data for the mlh1 rad18 strain (AID 175); settings: S. cerevisiae mlh1 rad18 strain growth inhibition, hits give high values
Method in brief: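 Growth inhibition of the yeast strain was measured after compound exposure and expressed relative to vehicle-treated controls. The strain carries defined defects in DNA damage repair.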

[11] = NCI Yeast Anticancer Drug Screen. Data for the rad18 strain (AID 177); settings: S. cerevisiae rad18 mutant growth inhibition, hits give high values
Method in brief: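 Yeast carrying a defined DNA damage repair alteration were exposed to compounds. Growth inhibition was expressed relative to vehicle-treated controls.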

[12] = NCI Yeast Anticancer Drug Screen. Data for the rad52 strain (AID 147);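 further: 0% = growth of vehicle-treated control cultures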; settings: S. cerevisiae rad52 mutant growth inhibition, hits give high values
Method in brief: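 Yeast strain carrying a DNA damage repair alteration was exposed to test compounds. Growth inhibition was measured relative to vehicle-treated controls.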

[13] = NCI Yeast Anticancer Drug Screen. Data for the wt1 strain (AID 149);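 further: 0% = growth of vehicle-treated wt1 cultures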; settings: S. cerevisiae wt1 strain (SPY 50644) growth inhibition, hits give high values
Method in brief: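 Vehicle-normalised growth inhibition; strain wt1; compound exposure.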

[14] = NCI Yeast Anticancer Drug Screen. Data for the rad50EPP+ strain (AID 151);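 further: 0% = growth of vehicle-treated control cultures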; settings: S. cerevisiae rad50 mutant strain, hits give high values
Method in brief: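 Yeast strain carrying rad50 alteration (rad50EPP+) exposed to compounds; growth inhibition measured relative to vehicle-treated controls.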

[15] = NCI Yeast Anticancer Drug Screen. Data for the mgt1 strain (AID 153); settings: S. cerevisiae mgt1 mutant growth inhibition, hits give high values
Method in brief: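 Yeast mgt1 strain (DNA repair/cell-cycle alteration panel) exposed to compounds; growth inhibition measured relative to vehicle-treated controls.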

[16] = NCI Yeast Anticancer Drug Screen. Data for the rad50 strain (AID 155);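 further: 0% = growth of vehicle-only cultures of the same strain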; settings: S. cerevisiae rad50 strain growth inhibition, hits give high values
Method in brief: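 A DNA repair-deficient yeast mutant serves as the test organism; compound-induced growth inhibition is calculated against vehicle-treated cells.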

[17] = at 5.0 µM (retest, dose inferred, filed as 0.5)
[18] = at 50.0 µM (retest, dose inferred, filed as 5.0)

Measured: growth inhibition

O=C1C(CCSc2ccccc2)C(=O)N(c2ccccc2)C1c1ccccc1 (stereo unspecified)
inactive: [1]; [17] 47% | [1]; at 11.0 µM 29% | [2]; at 1.2 µM -4% | [2]; at 3.7 µM -21% | [2]; at 11.0 µM 2% | [3]; [17] -3% | [4]; at 1.2 µM -8% | [4]; at 3.7 µM 2% | [4]; at 11.0 µM 48% | [5]; [17] 33% | [6]; at 1.2 µM 7% | [6]; at 3.7 µM 20% | [6]; [17] 25% | [6]; at 11.0 µM 46% | [7]; at 1.2 µM -5% | [7]; at 3.7 µM -4% | [7]; at 11.0 µM 22% | [8]; at 1.2 µM 1% | [8]; at 3.7 µM -14% | [8]; at 11.0 µM 28% | [9]; at 1.2 µM 7% | [9]; at 3.7 µM 15% | [9]; at 11.0 µM 44% | [10]; [17] 44% | [11]; at 1.2 µM -15% | [11]; at 3.7 µM -3% | [11]; at 11.0 µM 24%
active: [1]; at 33.0 µM 95% | [1]; [18] 99% | [1]; at 50.0 µM 91.4% | [1]; at 100.0 µM 90% | [2]; at 33.0 µM 93% | [2]; at 100.0 µM 87% | [3]; [18] 99% | [3]; at 50.0 µM 92.3% | [4]; at 33.0 µM 95% | [4]; at 100.0 µM 85% | [5]; [18] 97% | [5]; at 50.0 µM 91.2% | [6]; at 33.0 µM 96% | [6]; [18] 98% | [6]; at 50.0 µM 90.7% | [6]; at 100.0 µM 88% | [7]; at 33.0 µM 95% | [7]; at 100.0 µM 90% | [8]; at 33.0 µM 95% | [8]; at 100.0 µM 90% | [9]; at 33.0 µM 96% | [9]; at 100.0 µM 87% | [10]; [18] 87% | [10]; at 50.0 µM 90.2% | [11]; at 33.0 µM 95% | [11]; at 100.0 µM 89%

O=C(O)c1ccc2cc(Cl)c3ccccc3c2c1
inactive: [12]; at 1.2 µM 1% | [12]; at 3.7 µM 9% | [12]; at 11.0 µM 28% | [12]; at 33.0 µM 55% | [12]; at 100.0 µM 67% | [13]; at 1.2 µM -4% | [13]; at 3.7 µM 3% | [13]; at 11.0 µM 11% | [13]; at 33.0 µM 30% | [13]; at 100.0 µM 43% | [14]; at 1.2 µM 3% | [14]; at 3.7 µM 9% | [14]; at 11.0 µM 17% | [14]; at 33.0 µM 24% | [14]; at 100.0 µM 21% | [15]; at 1.2 µM -1% | [15]; at 3.7 µM -4% | [15]; at 11.0 µM 15% | [15]; at 33.0 µM 41% | [15]; at 100.0 µM 60% | [16]; at 1.2 µM 2% | [16]; at 3.7 µM 12% | [16]; [17] 23% | [16]; at 11.0 µM 31% | [16]; at 33.0 µM 52% | [16]; at 100.0 µM 67% | [1]; at 1.2 µM -5% | [1]; at 3.7 µM 7% | [1]; [17] 1% | [1]; at 11.0 µM 25% | [1]; at 33.0 µM 44% | [1]; at 100.0 µM 54% | [2]; at 1.2 µM 0% | [2]; at 3.7 µM 7% | [2]; at 11.0 µM 20% | [2]; at 33.0 µM 42% | [2]; at 100.0 µM 58% | [3]; [17] 35% | [4]; at 1.2 µM -10% | [4]; at 3.7 µM -13% | [4]; at 11.0 µM 23% | [4]; at 33.0 µM 41% | [4]; at 100.0 µM 57% | [5]; [17] 30% | [6]; at 1.2 µM -4% | [6]; at 3.7 µM 1% | [6]; [17] 17% | [6]; at 11.0 µM 17% | [6]; at 33.0 µM 31% | [6]; at 100.0 µM 30% | [7]; at 1.2 µM -3% | [7]; at 3.7 µM 0% | [7]; at 11.0 µM 15% | [7]; at 33.0 µM 42% | [7]; at 100.0 µM 56% | [8]; at 1.2 µM 0% | [8]; at 3.7 µM 4% | [8]; at 11.0 µM 26% | [8]; at 33.0 µM 49% | [8]; at 100.0 µM 66% | [9]; at 1.2 µM 0% | [9]; at 3.7 µM 8% | [9]; at 11.0 µM 29% | [9]; at 33.0 µM 53% | [9]; at 100.0 µM 68% | [10]; [17] 58% | [11]; at 1.2 µM 2% | [11]; at 3.7 µM 3% | [11]; at 11.0 µM 19% | [11]; at 33.0 µM 39% | [11]; at 100.0 µM 55%
active: [16]; [18] 93% | [16]; at 50.0 µM 94.9% | [1]; [18] 89% | [1]; at 50.0 µM 94% | [3]; [18] 93% | [3]; at 50.0 µM 93.9% | [5]; [18] 92% | [5]; at 50.0 µM 92.8% | [6]; [18] 86% | [6]; at 50.0 µM 91.4% | [10]; [18] 93% | [10]; at 50.0 µM 94.8%
